Results reported in PubChem BioAssay AID1159580 (chemical genetic matrix, 2015).
About 2,000 (36%) of roughly 5,500 compounds were called active. Inconclusive results (about 18%) are left out. No stated cut-off is given here; in the data, active means normalized growth mostly below about 0.91 (no sharp cut-off); inconclusive means no clear call, values can overlap the other calls; inactive means mostly above about 0.92. The list shows a part of the results.

Assay: chemical genetic growth profiling, strain panel (AID 1159580);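 further: tested at 20 µM; growth read once vehicle control cultures reached saturation at 30 °C; 1 = growth at the plate median or of vehicle wells; lower values mean less growth of the strain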
Conditions: growth OD

Measured: normalized growth

Cc1cc(=O)n(-c2ccccc2)n1C
inactive: S. cerevisiae deletion strains, locus YJR066W, strain TOR1, hits give low values 0.984 | S. cerevisiae deletion strains, locus YJR075W, strain HOC1, hits give low values 1 | S. cerevisiae deletion strains, locus YKL009W, strain mrt4, hits give low values 1 | S. cerevisiae deletion strains, locus YKL068W, hits give low values 1 | S. cerevisiae deletion strains, locus YKL085W, strain MDH1 (second series), hits give low values 0.987 | S. cerevisiae deletion strains, locus YKL085W, strain MDH1, hits give low values 0.987 | S. cerevisiae deletion strains, locus YKL160W, strain elf1, hits give low values 0.936 | S. cerevisiae deletion strains, locus YKR001C, strain vps1, hits give low values 1.02 | S. cerevisiae deletion strains, locus YKR026C, strain gcn3, hits give low values 1 | S. cerevisiae deletion strains, locus YKR091W, strain srl3, hits give low values 0.99 | S. cerevisiae deletion strains, locus YLL001W, strain dnm1, hits give low values 0.921 | S. cerevisiae deletion strains, locus YLL026W, hits give low values 1 | S. cerevisiae deletion strains, locus YLL041C, strain sdh2, hits give low values 0.991 | S. cerevisiae deletion strains, locus YLR027C, strain aat2, hits give low values 1 | S. cerevisiae deletion strains, locus YLR039C, strain RIC1, hits give low values 1.04 | S. cerevisiae deletion strains, locus YLR058C, strain SHM2, hits give low values 1 | S. cerevisiae deletion strains, locus YLR102C, strain apc9, hits give low values 0.991 | S. cerevisiae deletion strains, locus YLR113W, strain HOG1, hits give low values 0.981 | S. cerevisiae deletion strains, locus YLR221C, strain rsa3, hits give low values 0.976 | S. cerevisiae deletion strains, locus YLR258W, strain gsy2, hits give low values 1.07 | S. cerevisiae deletion strains, locus YLR262C, strain YPT6 (second series), hits give low values 0.967 | S. cerevisiae deletion strains, locus YLR262C, strain YPT6, hits give low values 1.07 | S. cerevisiae deletion strains, locus YLR268W, strain sec22, hits give low values 0.992 | S. cerevisiae deletion strains, locus YLR320W, strain mms22, hits give low values 0.96 | S. cerevisiae deletion strains, locus YLR330W, strain CHS5, hits give low values 1.01 | S. cerevisiae deletion strains, locus YLR342W, strain FKS1 (second series), hits give low values 1.02 | S. cerevisiae deletion strains, locus YLR342W, strain FKS1, hits give low values 0.99 | S. cerevisiae deletion strains, locus YLR357W, strain rsc2, hits give low values 0.988 | S. cerevisiae deletion strains, locus YLR370C, strain arc18, hits give low values 0.991 | S. cerevisiae deletion strains, locus YLR371W, strain rom2, hits give low values 0.987 | S. cerevisiae deletion strains, locus YLR384C, strain iki3, hits give low values 1 | S. cerevisiae deletion strains, locus YLR418C, strain cdc73, hits give low values 0.995 | S. cerevisiae deletion strains, locus YML016C, strain PPZ1, hits give low values 1.01 | S. cerevisiae deletion strains, locus YML032C, strain rad52, hits give low values 0.993 | S. cerevisiae deletion strains, locus YML120C, strain ndi1, hits give low values 0.97 | S. cerevisiae deletion strains, locus YML124C, strain tub3, hits give low values 0.984 | S. cerevisiae deletion strains, locus YMR058W, strain fet3, hits give low values 0.99 | S. cerevisiae deletion strains, locus YMR078C, strain ctf18, hits give low values 0.975 | S. cerevisiae deletion strains, locus YMR125W, strain sto1, hits give low values 0.935 | S. cerevisiae deletion strains, locus YMR129W, hits give low values 0.998 | S. cerevisiae deletion strains, locus YMR205C, strain PFK2, hits give low values 0.946 | S. cerevisiae deletion strains, locus YMR223W, strain ubp8, hits give low values 0.99 | S. cerevisiae deletion strains, locus YMR231W, strain pep5, hits give low values 0.997 | S. cerevisiae deletion strains, locus YMR307W, strain GAS1, hits give low values 1.09 | S. cerevisiae deletion strains, locus YNL067W, strain RPL9B, hits give low values 0.995 | S. cerevisiae deletion strains, locus YNL071W, strain lat1, hits give low values 0.992 | S. cerevisiae deletion strains, locus YNL128W, strain TEP1, hits give low values 1.01 | S. cerevisiae deletion strains, locus YNL153C, strain GIM3, hits give low values 0.991 | S. cerevisiae deletion strains, locus YNL183C, strain NPR1, hits give low values 0.987 | S. cerevisiae deletion strains, locus YNL209W, strain ssb2, hits give low values 0.994 | S. cerevisiae deletion strains, locus YNL233W, strain BNI4, hits give low values 0.989 | S. cerevisiae deletion strains, locus YNL248C, strain rpa49, hits give low values 0.952 | S. cerevisiae deletion strains, locus YNL250W, strain rad50, hits give low values 1 | S. cerevisiae deletion strains, locus YNL271C, strain bni1, hits give low values 0.989 | S. cerevisiae deletion strains, locus YNL298W, strain CLA4, hits give low values 1.01 | S. cerevisiae deletion strains, locus YNL307C, strain MCK1, hits give low values 0.991 | S. cerevisiae deletion strains, locus YNL322C, strain KRE1 (second series), hits give low values 0.991 | S. cerevisiae deletion strains, locus YNR049C, strain mso1, hits give low values 1 | S. cerevisiae deletion strains, locus YNR052C, strain pop2, hits give low values 0.982 | S. cerevisiae deletion strains, locus YOL006C, strain TOP1, hits give low values 0.961 | S. cerevisiae deletion strains, locus YOL012C, strain htz1 1.68 | S. cerevisiae deletion strains, locus YOL147C, strain pex11, hits give low values 0.989 | S. cerevisiae deletion strains, locus YOR001W, strain rrp6, hits give low values 1.05 | S. cerevisiae deletion strains, locus YOR061W, strain CKA2, hits give low values 1.02 | S. cerevisiae deletion strains, locus YOR069W, strain VPS5, hits give low values 1.01 | S. cerevisiae deletion strains, locus YOR070C, strain gyp1, hits give low values 0.999 | S. cerevisiae deletion strains, locus YOR080W, strain dia2, hits give low values 0.999 | S. cerevisiae deletion strains, locus YOR083W, strain WHI5, hits give low values 0.949 | S. cerevisiae deletion strains, locus YOR106W, strain vam3, hits give low values 0.957 | S. cerevisiae deletion strains, locus YOR136W, strain idh2, hits give low values 0.986 | S. cerevisiae deletion strains, locus YOR144C, strain elg1, hits give low values 0.995 | S. cerevisiae deletion strains, locus YOR184W, strain ser1, hits give low values 1.01 | S. cerevisiae deletion strains, locus YOR231W, strain MKK1, hits give low values 1.04 | S. cerevisiae deletion strains, locus YOR265W, strain rbl2, hits give low values 0.994 | S. cerevisiae deletion strains, locus YOR270C, strain vph1, hits give low values 0.964 | S. cerevisiae deletion strains, locus YOR290C, strain snf2, hits give low values 0.945 | S. cerevisiae deletion strains, locus YOR316C, strain cot1, hits give low values 0.985 | S. cerevisiae deletion strains, locus YPL051W, strain arl3, hits give low values 0.98 | S. cerevisiae deletion strains, locus YPL078C, strain atp4, hits give low values 0.936 | S. cerevisiae deletion strains, locus YPL106C, strain sse1, hits give low values 0.981 | S. cerevisiae deletion strains, locus YPL240C, strain hsp82, hits give low values 1.01 | S. cerevisiae deletion strains, locus YPL256C, strain CLN2, hits give low values 0.999 | S. cerevisiae deletion strains, locus YPR119W, strain clb2, hits give low values 0.982 | S. cerevisiae deletion strains, locus YPR141C, strain kar3, hits give low values 0.995 | S. cerevisiae deletion strains, locus YPR163C, strain tif3, hits give low values 0.992 | S. cerevisiae deletion strains, locus YPR167C, strain met16, hits give low values 0.984 | S. cerevisiae deletion strains, strain wtn01, hits give low values 0.979 | S. cerevisiae strains, strain wild type, hits give low values 1.01
